Results filed as inconclusive are left out. Entries that show only a call come without a potency. Active and inactive are the calls of the source. Calls come from the whole dose curve; as a rule, active = well fitted cell-killing curve with a large enough effect in the repeat runs; inconclusive = weak or mixed curves; inactive = flat fitted curve, though single readings scatter.
Experiment: qHTS assay to identify small molecule antagonists of the estrogen receptor beta (ER-beta) signaling pathway - cell viability counter screen (AID 1259382); note: nearly all actives have a fitted effect of over 55% in size
Details: ER-beta-UAS-bla HEK293T viability, CellTiter-Glo luminescence, 16 h; series mostly up to 92.4 µM
Description: U.S. Tox21 Program National Center for Advancing Translational Sciences [NCATS] NIH Chemical Genomics Center [NCGC] U.S. Environmental Protection Agency [EPA] National Institutes of Environmental Health Sciences [NIEHS] National Toxicology Program [NTP] U.S. Food and Drug Administration [FDA] Tox21 Assay Overview: Estrogen receptor (ER), a nuclear hormone receptor, plays an important role in development, metabolic homeostasis and reproduction. Two subtypes of ER, ER-alpha and ER-beta, have similar expression patterns with some uniqueness in both types. Endocrine disrupting chemicals (EDCs) and their interactions with steroid hormone receptors like ER causes disruption of normal endocrine function. To identify the compounds that inhibit ER signaling, an ER-beta-UAS-bla GripTite cell line (Life Technologies, Madison, WI, USA) containing a beta-lactamase reporter gene under the control of an UAS response element was used to screen Tox21 10K compound library. The cytotoxicity of the Tox21 compound library against the ER-beta-bla cell line was tested in parallel by measuring the cell viability using CellTiter-Glo assay in the same wells.
Tox21 Assay Protocol Summary: ER-beta-UAS-bla HEK293T cells were dispensed at 2,000 cells/4 uL of assay medium containing 2% charcoal stripped FBS per well into black wall/clear-bottom 1536-well plates using a Multidrop Combi (ThermoFisher Scientific, Waltham, MA) dispenser. After the assay plates were incubated at a 37C and 5% CO2 for 6 hr, 23 nL of compounds dissolved in DMSO, positive controls or DMSO only was transferred to the assay plate by a Pintool station (Kalypsys, San Diego, CA), followed by addition of 1 uL (1nM as final concentration) of 17-beta-estradiol (E2) in assay medium using a Flying Reagent Dispenser (FRD, Aurora Discovery, San Diego, CA). The plates were incubated at 37C and 5% CO2 for 16 hr. Then 1 uL of LiveBLAzer B/G FRET substrate was added using a Flying Reagent Dispenser, the plates were incubated at room temperature for 2 hours, and fluorescence intensity was measured by an Envision plate reader (PerkinElmer, Shelton, CT). For cell viability readout that measures cytotoxicity, 4 uL/well of CellTiter-Glo reagent was added into the assay plates using a FRD. After 30 min incubation at room temperature, the luminescence intensity in the plates was measured using a ViewLux (PerkinElmer) plate reader.
Potency is the fitted concentration of half-maximal effect.

Question: For `CC1CCCC(=O)C1=O` (stereo not given), which Potency is on record?
Answer: Its Potency is “inactive”.

Question: Which Potency does the source give for `CNC1CCCN(c2c(F)cc3c(=O)c(C(=O)O)cn(C4CC4)c3c2OC)C1` (stereo not given) here?
Answer: Its Potency is “inactive”.

Question: With `NC(=O)CCCCC(N)=O` as the compound, how does the Potency read?
Answer: The Potency was “inactive”.

Question: With `COc1ccc(C(=O)NCc2ccc(OCCN(C)C)cc2)cc1OC` as the compound, how does the Potency read?
Answer: Its Potency is “inactive”.

Question: With `CCCCCCCC(=O)OCCCCCC` as the compound, how does the Potency read?
Answer: Its Potency is “inactive”.

Question: Which Potency does the source give for `CC(C)CC(O)CC(C)C` here?
Answer: The Potency was “inactive”.

Question: Which Potency does the source give for `CS(=O)(=O)c1ccc([C@@H](C[C@H]2CCC(=O)C2)C(=O)Nc2cnccn2)cc1Cl` here?
Answer: The Potency was “inactive”.

Question: With `CO[C@@H]1[C@@H](OC)[C@H](C)[C@@](O)(CC(=O)O)O[C@H]1[C@H](C)[C@H]1O[C@@]2(CC[C@@](C)([C@H]3CC[C@@](C)([C@@H]4O[C@@H]([C@H]5O[C@](C)(O)[C@H](C)C[C@@H]5C)C[C@@H]4OC4C[C@H](OC)[C@@H](OC)[C@H](C)O4)O3)O2)C[C@H](O)[C@H]1C` (stereo not given in full) as the compound, how does the Potency read?
Answer: The Potency was 2.66 µM (active).

Question: For `C=CCOC(=O)COCCC(C)C`, which Potency is on record?
Answer: Its Potency is “inactive”.

Question: For `Nc1ccn([C@H]2CS[C@@H](CO)O2)c(=O)n1`, which Potency is on record?
Answer: Its Potency is “inactive”.

Question: For `CCOc1ncc(F)c(=O)[nH]1`, which Potency is on record?
Answer: Its Potency is “inactive”.

Question: With `CCN(CC)C(=O)N1CCN(C)CC1` as the compound, how does the Potency read?
Answer: The Potency was “inactive”.

Question: For `CCCCCCCCCCCCCCCC(=O)OCC`, which Potency is on record?
Answer: Its Potency is “inactive”.

Question: Which Potency does the source give for `CCCC(=O)OC(=O)CCC` here?
Answer: The Potency was “inactive”.

Question: Which Potency does the source give for `O=C(c1ccccc1)c1ccc(O)cc1` here?
Answer: Its Potency is “inactive”.

Question: Which Potency does the source give for `Nc1nc2ccc(OC(F)(F)F)cc2s1` here?
Answer: Its Potency is “inactive”.

Question: Which Potency does the source give for `O[C@@H](CNC[C@H](O)[C@H]1CCc2cc(F)ccc2O1)[C@@H]1CCc2cc(F)ccc2O1` here?
Answer: Its Potency is 21.1 µM (active).

Question: Which Potency does the source give for `CCOC(=O)c1c(N)sc2c1CCN(Cc1ccccc1)C2` here?
Answer: The Potency was “inactive”.

Question: Which Potency does the source give for `COc1cc(S(=O)(=O)Nc2ccccc2)c(OC)cc1N` here?
Answer: The Potency was “inactive”.

Question: Which Potency does the source give for `CC(C)(C)NCC(O)COc1cccc2c1C[C@H](O)[C@H](O)C2` (stereo not given in full) here?
Answer: The Potency was “inactive”.

Question: For `Cc1ccc2c(c1)CCCN2`, which Potency is on record?
Answer: Its Potency is “inactive”.

Question: For `CC(C)COC(=O)c1ccc(O)cc1`, which Potency is on record?
Answer: The Potency was “inactive”.

Question: For `O=C(O)c1cc(Cl)cc(Cl)c1O`, which Potency is on record?
Answer: The Potency was “inactive”.

Question: Which Potency does the source give for `COc1cc(C(C)=O)ccc1OCCCN1CCC(c2noc3cc(F)ccc23)CC1` here?
Answer: Its Potency is “inactive”.

Question: For `COc1ccc(C)cc1`, which Potency is on record?
Answer: The Potency was “inactive”.

Question: With `CC1CCCO1` (stereo not given) as the compound, how does the Potency read?
Answer: The Potency was “inactive”.

Question: Which Potency does the source give for `CC(=O)C(=O)CC(C)C` here?
Answer: Its Potency is “inactive”.

Question: With `CC(C)N=C=NC(C)C` as the compound, how does the Potency read?
Answer: The Potency was “inactive”.

Question: With `O=C(O)CN1C(=O)c2cccc3cccc(c23)C1=O` as the compound, how does the Potency read?
Answer: The Potency was “inactive”.

Question: For `Cc1cn([C@H]2C[C@H](F)[C@@H](CO)O2)c(=O)[nH]c1=O`, which Potency is on record?
Answer: The Potency was “inactive”.

Question: With `CC(=O)OCC1=C(C(=O)O)N2C(=O)[C@@H](NC(=O)CSc3ccncc3)[C@H]2SC1` as the compound, how does the Potency read?
Answer: Its Potency is “inactive”.

Question: For `Cc1ccc(N(CC2=NCCN2)c2cccc(O)c2)cc1`, which Potency is on record?
Answer: The Potency was “inactive”.

Question: With `CC1=CC[C@@]23C[C@@H]1C(C)(C)[C@@H]2CC[C@H]3C` as the compound, how does the Potency read?
Answer: The Potency was “inactive”.

Question: Which Potency does the source give for `COc1ccc(/C=C/C(=O)c2ccc(OC)cc2OC)cc1` here?
Answer: The Potency was “inactive”.

Question: Which Potency does the source give for `CCCCCCCCCCCSCC(=O)O` here?
Answer: Its Potency is 24.3 µM (active).

Question: Which Potency does the source give for `CC(C)C(=O)OCCOc1ccccc1` here?
Answer: Its Potency is “inactive”.

Question: Which Potency does the source give for `CC(C)c1ccc(C#N)cc1` here?
Answer: Its Potency is “inactive”.

Question: For `CC(=O)OCCC1CCCCC1`, which Potency is on record?
Answer: The Potency was “inactive”.

Question: With `C1=CCC2CC=CC2C1` (stereo not given) as the compound, how does the Potency read?
Answer: The Potency was “inactive”.

Question: Which Potency does the source give for `COC(=O)CC(C(C)=O)C(=O)OC` (stereo not given) here?
Answer: The Potency was “inactive”.

— PubChem BioAssay (Tox21)
